Results from the supplement of paper PMC10849652.
Targets with a hit are over-represented here; the source holds about 8,800 in all. About 0.5% of all pairs of compound and target were hits. A number with no mark means an inactive call.

UniProt P49757, sequence (P49757 whole entry, looked up): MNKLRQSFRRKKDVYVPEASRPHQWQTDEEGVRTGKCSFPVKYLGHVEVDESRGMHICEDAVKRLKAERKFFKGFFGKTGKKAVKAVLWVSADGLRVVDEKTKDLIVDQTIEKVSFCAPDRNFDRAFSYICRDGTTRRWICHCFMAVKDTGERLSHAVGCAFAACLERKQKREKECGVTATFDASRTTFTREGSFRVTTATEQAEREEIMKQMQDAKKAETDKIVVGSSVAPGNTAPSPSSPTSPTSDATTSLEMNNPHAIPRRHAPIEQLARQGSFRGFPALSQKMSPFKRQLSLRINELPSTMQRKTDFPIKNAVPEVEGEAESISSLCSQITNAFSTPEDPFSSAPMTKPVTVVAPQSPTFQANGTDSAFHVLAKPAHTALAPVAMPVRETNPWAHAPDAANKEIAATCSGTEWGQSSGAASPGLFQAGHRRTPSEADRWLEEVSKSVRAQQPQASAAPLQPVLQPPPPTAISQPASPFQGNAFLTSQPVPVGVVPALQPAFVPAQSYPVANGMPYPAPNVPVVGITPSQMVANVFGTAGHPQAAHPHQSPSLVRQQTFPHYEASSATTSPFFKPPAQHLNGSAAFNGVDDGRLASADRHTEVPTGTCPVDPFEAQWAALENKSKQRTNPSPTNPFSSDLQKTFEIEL
UniProt Q8WUM0, sequence (Q8WUM0 whole entry, looked up): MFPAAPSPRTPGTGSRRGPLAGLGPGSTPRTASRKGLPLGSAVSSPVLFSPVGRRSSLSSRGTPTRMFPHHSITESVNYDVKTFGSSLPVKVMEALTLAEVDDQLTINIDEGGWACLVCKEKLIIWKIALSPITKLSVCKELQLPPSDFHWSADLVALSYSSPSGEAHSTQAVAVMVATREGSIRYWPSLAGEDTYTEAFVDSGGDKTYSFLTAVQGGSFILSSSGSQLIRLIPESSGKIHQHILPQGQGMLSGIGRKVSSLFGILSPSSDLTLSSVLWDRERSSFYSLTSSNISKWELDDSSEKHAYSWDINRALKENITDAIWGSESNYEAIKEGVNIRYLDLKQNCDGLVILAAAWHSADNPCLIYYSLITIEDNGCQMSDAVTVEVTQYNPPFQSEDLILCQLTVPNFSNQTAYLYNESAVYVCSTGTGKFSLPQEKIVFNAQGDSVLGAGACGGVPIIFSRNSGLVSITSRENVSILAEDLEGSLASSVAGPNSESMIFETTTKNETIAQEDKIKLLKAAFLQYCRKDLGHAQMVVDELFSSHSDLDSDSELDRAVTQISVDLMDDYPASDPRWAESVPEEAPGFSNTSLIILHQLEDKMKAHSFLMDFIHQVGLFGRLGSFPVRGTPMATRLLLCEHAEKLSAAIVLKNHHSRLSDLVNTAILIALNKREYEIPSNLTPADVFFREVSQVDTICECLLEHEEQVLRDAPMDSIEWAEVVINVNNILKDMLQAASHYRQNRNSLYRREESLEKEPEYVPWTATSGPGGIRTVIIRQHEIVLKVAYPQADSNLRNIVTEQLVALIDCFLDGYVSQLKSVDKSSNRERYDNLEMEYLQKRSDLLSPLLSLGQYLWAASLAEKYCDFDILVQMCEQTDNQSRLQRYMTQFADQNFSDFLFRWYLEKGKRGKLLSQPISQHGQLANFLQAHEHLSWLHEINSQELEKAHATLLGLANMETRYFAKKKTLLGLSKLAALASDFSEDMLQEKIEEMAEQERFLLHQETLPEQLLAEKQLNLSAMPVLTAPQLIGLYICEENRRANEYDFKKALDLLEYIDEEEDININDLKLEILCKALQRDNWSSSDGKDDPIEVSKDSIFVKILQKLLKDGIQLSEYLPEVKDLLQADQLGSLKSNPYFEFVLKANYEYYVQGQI
UniProt O00483, sequence (O00483 whole entry, looked up): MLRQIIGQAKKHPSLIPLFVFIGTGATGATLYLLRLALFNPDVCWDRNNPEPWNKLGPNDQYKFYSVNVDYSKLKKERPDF
UniProt Q8TDX7, sequence (Q8TDX7 whole entry, looked up): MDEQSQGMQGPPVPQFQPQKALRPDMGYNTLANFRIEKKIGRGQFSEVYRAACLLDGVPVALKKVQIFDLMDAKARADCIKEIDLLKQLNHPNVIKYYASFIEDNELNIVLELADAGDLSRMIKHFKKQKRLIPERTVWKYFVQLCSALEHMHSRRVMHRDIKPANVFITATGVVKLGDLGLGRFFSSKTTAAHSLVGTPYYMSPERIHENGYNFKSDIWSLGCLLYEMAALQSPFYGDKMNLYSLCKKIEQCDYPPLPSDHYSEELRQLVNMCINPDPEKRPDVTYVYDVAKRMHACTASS
UniProt Q15102, sequence (Q15102 whole entry, looked up): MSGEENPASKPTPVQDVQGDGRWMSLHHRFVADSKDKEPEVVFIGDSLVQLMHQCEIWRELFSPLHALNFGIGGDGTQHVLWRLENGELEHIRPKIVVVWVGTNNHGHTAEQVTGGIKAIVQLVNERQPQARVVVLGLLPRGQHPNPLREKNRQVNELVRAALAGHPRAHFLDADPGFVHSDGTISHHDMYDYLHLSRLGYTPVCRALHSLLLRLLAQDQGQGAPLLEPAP
UniProt Q9Y530, sequence (Q9Y530 whole entry, looked up): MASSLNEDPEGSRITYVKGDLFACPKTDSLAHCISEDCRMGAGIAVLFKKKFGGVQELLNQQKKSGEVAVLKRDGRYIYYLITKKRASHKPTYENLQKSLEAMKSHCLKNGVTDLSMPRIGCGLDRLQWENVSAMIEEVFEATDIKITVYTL
UniProt Q15021, sequence (Q15021 whole entry, looked up): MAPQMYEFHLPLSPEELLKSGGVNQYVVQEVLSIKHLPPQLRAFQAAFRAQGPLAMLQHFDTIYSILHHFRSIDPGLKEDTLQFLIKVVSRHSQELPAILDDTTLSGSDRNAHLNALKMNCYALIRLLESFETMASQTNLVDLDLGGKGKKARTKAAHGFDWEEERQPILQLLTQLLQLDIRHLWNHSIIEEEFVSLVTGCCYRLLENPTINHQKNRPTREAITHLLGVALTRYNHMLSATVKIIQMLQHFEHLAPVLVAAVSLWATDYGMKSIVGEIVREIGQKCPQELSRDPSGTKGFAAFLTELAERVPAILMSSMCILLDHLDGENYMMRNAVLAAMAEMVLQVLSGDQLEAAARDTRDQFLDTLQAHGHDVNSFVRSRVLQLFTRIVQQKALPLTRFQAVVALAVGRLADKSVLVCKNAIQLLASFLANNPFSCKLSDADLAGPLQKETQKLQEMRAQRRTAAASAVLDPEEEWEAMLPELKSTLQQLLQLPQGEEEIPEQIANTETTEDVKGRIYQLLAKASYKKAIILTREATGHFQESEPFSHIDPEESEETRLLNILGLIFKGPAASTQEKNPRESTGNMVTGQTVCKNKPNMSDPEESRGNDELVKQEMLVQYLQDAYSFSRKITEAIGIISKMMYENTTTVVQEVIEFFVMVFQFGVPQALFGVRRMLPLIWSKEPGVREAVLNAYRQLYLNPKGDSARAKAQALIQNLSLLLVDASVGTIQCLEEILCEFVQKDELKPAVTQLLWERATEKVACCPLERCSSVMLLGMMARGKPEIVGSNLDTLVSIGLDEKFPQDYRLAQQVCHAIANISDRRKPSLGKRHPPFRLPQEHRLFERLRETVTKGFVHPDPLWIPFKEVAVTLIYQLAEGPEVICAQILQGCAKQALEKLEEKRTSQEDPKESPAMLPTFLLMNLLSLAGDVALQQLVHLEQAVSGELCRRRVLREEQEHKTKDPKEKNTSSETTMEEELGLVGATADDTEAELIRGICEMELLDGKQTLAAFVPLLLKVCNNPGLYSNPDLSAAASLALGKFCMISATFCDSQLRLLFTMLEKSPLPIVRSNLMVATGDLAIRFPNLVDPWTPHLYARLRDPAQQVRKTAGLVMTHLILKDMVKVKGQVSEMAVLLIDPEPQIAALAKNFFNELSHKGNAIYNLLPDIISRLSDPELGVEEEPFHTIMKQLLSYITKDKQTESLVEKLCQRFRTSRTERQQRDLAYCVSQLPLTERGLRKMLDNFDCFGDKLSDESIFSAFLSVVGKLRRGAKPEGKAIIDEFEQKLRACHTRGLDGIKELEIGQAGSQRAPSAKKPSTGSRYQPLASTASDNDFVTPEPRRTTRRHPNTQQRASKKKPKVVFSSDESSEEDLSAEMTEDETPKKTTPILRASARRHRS
UniProt Q01968, sequence (Q01968 whole entry, looked up): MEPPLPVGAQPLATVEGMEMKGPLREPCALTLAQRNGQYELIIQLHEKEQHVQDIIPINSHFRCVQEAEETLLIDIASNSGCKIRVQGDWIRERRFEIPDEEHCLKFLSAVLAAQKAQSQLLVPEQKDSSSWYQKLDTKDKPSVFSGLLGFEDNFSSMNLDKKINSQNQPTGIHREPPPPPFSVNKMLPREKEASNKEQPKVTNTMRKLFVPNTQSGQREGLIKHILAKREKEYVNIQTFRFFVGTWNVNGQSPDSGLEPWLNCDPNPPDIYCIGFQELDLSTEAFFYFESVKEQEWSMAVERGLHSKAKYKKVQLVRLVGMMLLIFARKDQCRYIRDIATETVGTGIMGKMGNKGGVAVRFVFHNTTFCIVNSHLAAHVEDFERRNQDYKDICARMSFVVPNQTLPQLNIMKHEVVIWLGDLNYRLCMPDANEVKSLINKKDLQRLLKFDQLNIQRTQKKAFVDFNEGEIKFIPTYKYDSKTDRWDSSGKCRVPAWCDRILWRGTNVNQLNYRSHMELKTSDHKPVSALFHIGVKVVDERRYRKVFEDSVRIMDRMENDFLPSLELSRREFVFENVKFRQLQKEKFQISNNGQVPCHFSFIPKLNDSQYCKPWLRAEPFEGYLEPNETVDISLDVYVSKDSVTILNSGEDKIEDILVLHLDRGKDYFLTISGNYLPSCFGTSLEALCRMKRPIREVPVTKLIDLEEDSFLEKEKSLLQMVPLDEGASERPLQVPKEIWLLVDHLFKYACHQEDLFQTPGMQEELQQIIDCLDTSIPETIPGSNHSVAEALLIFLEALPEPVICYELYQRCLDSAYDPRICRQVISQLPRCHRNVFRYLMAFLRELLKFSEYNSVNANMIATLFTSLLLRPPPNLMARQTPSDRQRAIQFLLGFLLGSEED

These targets were tested with CC[C@@H]1C(=O)N(C)c2cnc(Nc3ccc(C(=O)N[C@H]4CC[C@H](N5CCN(CC6CC6)CC5)CC4)cc3OC)nc2N1C(C)C [volasertib] (assay: log2 fold change, soluble protein after heating vs DMSO (PISA); higher = thermal stabilisation; K562 lysate, 10 uM; active = over 0.2 and 3.5 SD of the protein, either way, in both replicates (recomputed)).
Summary of the method: (§1)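 To prepare the extract, K562 pellets were dounce-homogenised in PBS pH 7.4 with 1 mM MgCl2, giving crude material at 1 mg/mL protein. This was treated with 10 μM compound for 30 min, then heated in aliquots for 3 min over 48°C-58°C before pooling and addition of NP-40 to 0.5% at 4°C. Centrifugation at 21,000xg for 90 min left soluble protein in the supernatant, which TMTpro 16plex LC-MS/MS quantified with equalised channel sums. Results are log-two fold changes in thermal stability compared with solvent controls, from duplicates.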
NFAT5 isoform 5 (UniProt O94916) was tested, and the log2 fold change was -0.016. In the case of NQO1 (UniProt P15559), the log2 fold change is reported as -0.082. OARD1 (UniProt Q9Y530) showed a log2 fold change of -0.031. With NARS2 (UniProt Q96I59) the log2 fold change was -0.067. With OPA1 isoform 2 (UniProt O60313) the log2 fold change was -0.033. In the case of NFKBIB (UniProt Q15653), the log2 fold change is reported as 0.068. NCAPH (UniProt Q15003) showed a log2 fold change of -0.044. OCRL (UniProt Q01968) was tested, and the log2 fold change was -0.057. NNT (UniProt Q13423) gave a log2 fold change of 0.031. NEXN (UniProt Q0ZGT2) showed a log2 fold change of 0.051. For NR3C1 isoform 3 (UniProt P04150), the log2 fold change was -0.046. In the case of NGLY1 (UniProt Q96IV0), the log2 fold change is reported as -0.034. Target NUMBL (UniProt Q9Y6R0) has a log2 fold change of -0.037. In the case of PAFAH1B3 (UniProt Q15102), the log2 fold change is reported as -0.067. OLA1 (UniProt Q9NTK5) showed a log2 fold change of -0.029. In the case of NUMB (UniProt P49757), the log2 fold change is reported as -0.015. OSBPL3 isoform 2 (UniProt Q9H4L5) showed a log2 fold change of -0.139. NFATC2 (UniProt Q13469) was tested, and the log2 fold change was -0.069. For PARP14 (UniProt Q460N5), the log2 fold change was 0.001. For MTHFD1L (UniProt B7ZM99), the log2 fold change was -0.002. For NSA2 (UniProt O95478), the log2 fold change was 0.034. NBEAL2 (UniProt Q6ZNJ1) was tested, and the log2 fold change was -0.128. Work on NDUFA4 (UniProt O00483) yielded a log2 fold change of 0.122. With NSL1 (UniProt Q96IY1) the log2 fold change was 0.007. For NOB1 (UniProt Q9ULX3), the log2 fold change was -0.02. In the case of OAT (UniProt P04181), the log2 fold change is reported as -0.014. Target NEK7 (UniProt Q8TDX7) has a log2 fold change of -0.091. In the case of MTFP1 (UniProt Q9UDX5), the log2 fold change is reported as 0.041. Work on NIPSNAP3A (UniProt Q9UFN0) yielded a log2 fold change of 0.019. Work on NAA35 (UniProt Q5VZE5) yielded a log2 fold change of -0.026. NCAPD2 (UniProt Q15021) gave a log2 fold change of -0.057. NUP133 (UniProt Q8WUM0) was tested, and the log2 fold change was -0.081. Target MSI2 (UniProt Q96DH6) has a log2 fold change of -0.023. OGFR (UniProt Q9NZT2) gave a log2 fold change of -0.067. Target MTA1 (UniProt Q13330) has a log2 fold change of -0.007.

These targets were tested with CCn1c(C(=O)N(C2CC2)C2CC2)cc2c3c(ncn3C)c(Nc3cc(C)n(C)n3)nc21 in the same assay as above.
Summary of the method: as §1
Work on NFAT5 isoform 5 (UniProt O94916) yielded a log2 fold change of 0.042. With NQO1 (UniProt P15559) the log2 fold change was -0.023. OARD1 (UniProt Q9Y530) showed a log2 fold change of 0.022. NARS2 (UniProt Q96I59) showed a log2 fold change of 0.041. In the case of OPA1 isoform 2 (UniProt O60313), the log2 fold change is reported as 0.037. Work on NFKBIB (UniProt Q15653) yielded a log2 fold change of -0.054. For NCAPH (UniProt Q15003), the log2 fold change was 0.027. Target OCRL (UniProt Q01968) has a log2 fold change of -0.032. With NNT (UniProt Q13423) the log2 fold change was -0.004. For NEXN (UniProt Q0ZGT2), the log2 fold change was 0.075. NR3C1 isoform 3 (UniProt P04150) gave a log2 fold change of 0.001. In the case of NGLY1 (UniProt Q96IV0), the log2 fold change is reported as 0.002. Target NUMBL (UniProt Q9Y6R0) has a log2 fold change of 0.189. With PAFAH1B3 (UniProt Q15102) the log2 fold change was 0.031. OLA1 (UniProt Q9NTK5) gave a log2 fold change of 0.04. NUMB (UniProt P49757) was tested, and the log2 fold change was 0.008. In the case of OSBPL3 isoform 2 (UniProt Q9H4L5), the log2 fold change is reported as 0.025. Work on NFATC2 (UniProt Q13469) yielded a log2 fold change of -0.006. With PARP14 (UniProt Q460N5) the log2 fold change was 0.003. MTHFD1L (UniProt B7ZM99) was tested, and the log2 fold change was 0.019. With NSA2 (UniProt O95478) the log2 fold change was -0.043. In the case of NBEAL2 (UniProt Q6ZNJ1), the log2 fold change is reported as 0.01. NDUFA4 (UniProt O00483) gave a log2 fold change of 0.085. In the case of NSL1 (UniProt Q96IY1), the log2 fold change is reported as 0.048. With NOB1 (UniProt Q9ULX3) the log2 fold change was -0.003. OAT (UniProt P04181) was tested, and the log2 fold change was -0.006. NEK7 (UniProt Q8TDX7) gave a log2 fold change of -0.025. MTFP1 (UniProt Q9UDX5) was tested, and the log2 fold change was 0.061. For NIPSNAP3A (UniProt Q9UFN0), the log2 fold change was -0.024. In the case of NAA35 (UniProt Q5VZE5), the log2 fold change is reported as 0.001. Work on NCAPD2 (UniProt Q15021) yielded a log2 fold change of 0.022. Work on NUP133 (UniProt Q8WUM0) yielded a log2 fold change of 0.05. For MSI2 (UniProt Q96DH6), the log2 fold change was 0.13. With OGFR (UniProt Q9NZT2) the log2 fold change was 0.004. With MTA1 (UniProt Q13330) the log2 fold change was -0.003.
